Experimental data published in the supplement of paper PMC6555819.

Key:
Assay in all cases: PBM binding z-score (relative to random genomic background probes); higher = stronger binding; sequences stand for … in GC…GCGATTGACAGCGTAGAATGAAGG
[1] = tested on: FXR:RXRa (NR concentration 270 nM, RXRa partner concentration 90 nM)
How it was run: (§1)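 Ligand-free nuclear receptor dimers were applied to custom Agilent 4×180K protein-binding microarrays whose double-stranded probes carried direct-repeat seeds, single-nucleotide variants, half-site ablations and random human genomic background sequences in 34-nt variable regions. Incubation lasted 1 h. Binding z-scores were computed against the random background probes from regression-normalized fluorescence.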

[2] = tested on: LXRa:RXRa (NR concentration 270 nM, RXRa partner concentration 90 nM)
How it was run: as §1

[3] = tested on: LXRa homodimer (NR concentration 270 nM)
How it was run: as §1

[4] = tested on: LXRb:RXRa (NR concentration 270 nM, RXRa partner concentration 90 nM)
How it was run: as §1

[5] = tested on: LXRb homodimer (NR concentration 270 nM)
How it was run: as §1

[6] = tested on: PPARa:RXRa (NR concentration 270 nM, RXRa partner concentration 90 nM)
How it was run: as §1

[7] = tested on: PPARg:RXRa (NR concentration 180 nM, RXRa partner concentration 90 nM)
How it was run: as §1

[8] = tested on: PPARg:RXRa 270nM:90nM, anti-RXR (NR concentration 270 nM, RXRa partner concentration 90 nM)
How it was run: as §1

[9] = tested on: PPARg:RXRa 30nM:10nM, anti-RXR (NR concentration 30 nM, RXRa partner concentration 10 nM)
How it was run: as §1

[10] = tested on: PPARg:RXRa 90nM:30nM, anti-RXR (NR concentration 90 nM, RXRa partner concentration 30 nM)
How it was run: as §1

[11] = tested on: PPARg:RXRa DBDmut IVT, anti-RXR (DBD mutation: RXRa K156A/R161A, NR concentration 270 nM, RXRa partner concentration 90 nM)
How it was run: as §1

[12] = tested on: PPARg:RXRa IVT, anti-PPARg (NR concentration 270 nM, RXRa partner concentration 90 nM)
How it was run: as §1

[13] = tested on: PPARg DBDmut:RXRa IVT, anti-PPARg (DBD mutation: PPARg1 K132A/R137A, NR concentration 270 nM, RXRa partner concentration 90 nM)
How it was run: as §1

[14] = tested on: PPARg DBDmut IVT, anti-PPARg (DBD mutation: PPARg1 K132A/R137A, NR concentration 270 nM)
How it was run: as §1

[15] = tested on: PPARg homodimer (NR concentration 180 nM)
How it was run: as §1

[16] = tested on: PXR:RXRa (NR concentration 270 nM, RXRa partner concentration 90 nM)
How it was run: as §1

[17] = tested on: PXR homodimer (NR concentration 270 nM)
How it was run: as §1

[18] = tested on: RARa:RXR (NR concentration 270 nM, RXRa partner concentration 90 nM)
How it was run: as §1

[19] = tested on: RARa homodimer (NR concentration 270 nM)
How it was run: as §1

[20] = tested on: RARb:RXRa (NR concentration 270 nM, RXRa partner concentration 90 nM)
How it was run: as §1

Sequence	PBM binding z-score [1]	PBM binding z-score [2]	PBM binding z-score [3]	PBM binding z-score [4]	PBM binding z-score [5]	PBM binding z-score [6]	PBM binding z-score [7]	PBM binding z-score [8]	PBM binding z-score [9]	PBM binding z-score [10]	PBM binding z-score [11]	PBM binding z-score [12]	PBM binding z-score [13]	PBM binding z-score [14]	PBM binding z-score [15]	PBM binding z-score [16]	PBM binding z-score [17]	PBM binding z-score [18]	PBM binding z-score [19]	PBM binding z-score [20]
GATACAGGGTCCAGGCCAGAGTACGCGTATTGAT	-0.251	-0.534	-0.485	-0.738	-0.692	-0.292	0.664	-0.347	-0.488	-0.478	-0.66	-0.0913	-0.12	-0.0353	0.34	-0.441	-0.03	-0.412	-0.345	0.355
CATACAGGGTCAGCTAGGCCGGAGTAGGGACGGC	4.6	2.61	-0.304	1.86	0.54	3.9	2.9	2.96	0.304	1.69	0.767	2.06	0.399	0.204	1.63	1.76	-0.278	2.9	0.038	3.87
CAAACTAGGTTAAGAGGTCAAAGTCCGCTTCCCG	5.61	5.82	6.25	4.8	1.58	5.87	7.84	7.23	5.52	7.19	7.16	7.32	2.96	2.44	4.58	5.64	2.31	6.47	2.19	4.23
CCTTACGGGTCACGAGCTTATAGCACGACGAGCG	6.56	4.18	-0.258	3.49	-0.00639	5.9	6.33	6.04	2.64	4.89	3.78	4.75	2.37	2.07	3.27	3.85	-0.361	5.25	0.902	4.42
ATATGTAGGTTATCGAGTCATTCAGTTTGCGCAT	0.672	1.1	0.419	1.04	0.701	3.37	4.61	4.14	2	3.27	6.65	6.84	3.25	2.73	1.91	0.622	0.241	0.687	1	0.872
GCTTGTAGAACAAGGTTAAGAAAGACTAAGCTAA	-0.242	0.558	-0.426	0.502	-0.664	1.6	0.852	1.67	0.36	1.11	1.63	1.06	-0.311	-0.211	0.167	0.293	-0.338	0.612	-0.688	0.679
CCGACTGGGGCAAGGTTTCCATAACGCACAGCCA	-0.141	-0.322	-0.44	-0.321	-0.889	0.606	2.28	2.75	0.608	1.97	2.98	3.2	-0.0108	-1.24	0.216	-0.725	-0.351	-0.351	-0.575	0.592
CGAACTTGGTCAGAACAGGACAGTGAAGGATGAT	-0.314	-0.426	-0.321	-0.516	-0.663	-0.129	0.567	-0.142	-0.0842	-0.55	-0.158	0.0276	0.221	-0.53	-0.163	-0.41	0.0699	0.0937	-0.39	0.542
CCTCGGAGGACAACAGGACGTCAGAGCTGCCAGA	0.0455	-0.556	-0.533	-0.881	-0.769	-0.616	0.187	-1.2	-0.952	-1.19	-0.431	-0.589	-0.661	-1.48	-0.0308	-0.587	-0.482	-0.32	-0.489	0.92
TCTATTAGTTGATTCGGGCAACCGAAACAGCGGA	0.597	0.339	0.411	0.655	0.739	0.742	-0.102	1.84	3.9	2.85	1.91	0.598	0.957	0.979	0.106	0.3	0.223	0.414	0.742	0.671
TCTGCTAGGTCATTTGGTCAGCTAACGAGCTGCC	4.28	3.21	1.04	2.03	1.81	3.19	1.97	3.11	1.64	2.37	3.73	3.88	3.37	1.7	1.5	1.46	-0.592	2.1	-1.02	3.62
TCTCGGAGAACACGAAAGGTCAGAGCTCGACATC	2.02	3.08	1.46	3	-0.199	3.32	0.977	2.21	2.43	2.25	1.25	1.13	-0.0833	-0.197	1.7	3.39	0.0795	3.89	0.536	3.55
ATCTCTAGGTATCCAAGTTCAGTGAATGCCGAAC	0.313	0.879	2	0.57	0.976	0.511	0.0341	0.21	0.21	0.503	0.377	0.859	0.495	0.766	1.01	1.5	1.56	0.618	0.883	0.966
CCTTACGGGTCACTCCAGGTTATGGCATCGGAGT	4.99	7.21	1.54	4.4	-0.0375	4.24	3.15	3.76	0.907	2.67	2.6	3.76	-0.451	-0.505	1.71	4.55	0.182	3.46	0.437	3.78
CTCGAAAGGTCGGTTGAGGTGAATATACGGATAA	2.5	2.04	0.0954	1.76	0.0541	3.15	0.944	1.6	0.365	1.15	-0.113	1.11	0.319	0.349	0.741	3.62	0.148	2.94	0.256	3.27
CGAACTAGGTCATACAGGACAGTGAATACATTGA	3.71	2.61	0.562	1.97	0.184	4.67	7.62	6.24	3.84	5.74	8.15	8.47	4.73	2	1.93	1.48	0.551	2	0.758	3.5
TCTTATAGGTAATACAGGTGAAAGTCGGCATCTA	1.18	1.45	0.636	1.17	0.858	2.06	1.26	2.8	3.97	3.16	4.02	3.44	1.76	1.72	1.19	0.981	0.463	1.37	1.47	0.816
CCTAGCAGGCCAATCTGGGTCACTGAAGGCTTGA	1.19	1.16	-0.588	0.364	-1.38	3.01	1.75	2.55	0.263	1.81	4.44	5.17	0.524	0.356	0.812	0.783	-0.752	1.67	-0.428	1.64
CAAACTTGGTCACGAAAGGTCAAAGTCGAATGAC	5.56	6.11	5.72	5.74	2.04	5.22	4.84	5.24	2.75	4.59	2.71	4.16	0.428	0.593	4.33	6.21	1.66	6.77	3.25	4.68
ATATGTAGGTTGCATCCGGGTCATTCAGGCTATG	1.21	1.43	0.122	1.29	-0.0904	2.76	1.97	1.68	0.362	1.36	4.33	3.93	1.47	0.927	0.466	2.76	1.85	2.73	0.0936	1.4
CCTGCTAGGTCATGGTCAGCTAATCTACAGTATG	3.81	2.6	0.19	1.83	-0.244	3.52	2.37	2.98	0.934	1.97	4.5	4.22	0.0201	0.284	0.79	1.41	0.115	2.34	0.369	3.95
ATCTCTAGGTAAAGTTCAGTAAAAGATCGATAGA	1.06	1.77	1.7	1.29	0.992	2.18	2.91	4.22	2.52	4.14	2.04	2.45	1.82	0.984	2.05	2.07	2.09	1.42	2.26	2.82
AATACAGGGTCACTAGGCTAGAGTAGGTACGAAT	6.21	5.05	0.889	3.9	0.775	5.9	7.63	6.19	2.53	5.09	3.32	5.41	1.74	1.68	2.15	2.96	0.638	3.99	1.21	4.28
CCTTACGGGTCACAGACAGGTTATAGCATTTGGA	5.55	4.19	0.611	3.84	0.0624	5.36	5.74	5.16	2.14	3.99	3.72	4.63	1.16	0.89	2.76	3.87	0.387	4.91	0.967	4.01
CAAACTATGTCAAGAGGTCAAAGTCCGCTTCCCG	5.04	5.63	5.89	4.97	2.01	5.33	5.62	6.27	4.55	6	4.61	4.88	1.22	0.601	4.01	5.64	2.84	6.21	2.09	4.3
CCTCGGAGGATAACAGGAGGTCAGAGCTGCCAGA	0.758	2.44	2.34	1.24	-0.35	1.61	0.275	-0.114	-0.739	-0.596	-0.616	0.0476	-0.938	-1.92	1.75	1.78	0.657	2.39	0.565	1.99
ACAGGCAGGTGAGTGAAGGTAACTCAGCTGGACG	0.139	-0.0924	-0.455	-0.499	-0.66	0.119	0.199	-0.206	-0.505	-0.636	0.549	0.264	-0.867	-0.655	-0.302	-0.384	-0.354	-0.019	-0.662	0.283
GCTCGGAGGAGAAGGTCAGAGCTTTGTCCGTAGA	0.655	0.736	-0.584	0.516	-1.44	1.79	-0.0558	0.967	-0.721	0.353	-0.348	0.169	-0.938	-2.35	0.184	1.06	-1.02	1.58	-1	2.3
CCAGACAGGTGAAAGGTAACTCATTCTGGTACGC	0.79	0.853	0.0278	1.09	-0.276	3.51	5.48	6.19	3.72	6.34	2.34	3.01	-0.114	-0.175	1.3	1.12	0.37	2.12	1.09	1.4
